MITF inh – blocks human microphthalmia-associated transcription factor; inhibition, % at 2.6 µM; 650,000 tested, 0.91% active; O75030; AID 1259374; AlphaScreen MITF homodimerization, bead proximity signal; in the data active = inhibition above about 50%;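 also: 0% = vehicle wells with protein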
TEAD-YAP inh – TEAD-YAP interaction inhibition | HEK-TIYL cells, TEAD-Gal4/YAP UAS-luciferase luminescence | inhibition, % at 9.12 µM | 640,000 tested, 1.4% active | AID 1259422; in the data active = inhibition above about 32%;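 also: 0% = median of test compound wells and 100% = reference inhibitor wells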
FBW7 activator – activators of human E3 ligase FBW7; normalized activity (activation), % at 26.1 µM; 650,000 tested, 0.13% active; AlphaScreen FBW7–phospho-cyclin E peptide binding, activator screen; in the data active = normalized activity above about 1.9%;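 also: purified mutant Fbw7 with reduced substrate affinity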
Target sequence (Q969H0 whole entry, looked up): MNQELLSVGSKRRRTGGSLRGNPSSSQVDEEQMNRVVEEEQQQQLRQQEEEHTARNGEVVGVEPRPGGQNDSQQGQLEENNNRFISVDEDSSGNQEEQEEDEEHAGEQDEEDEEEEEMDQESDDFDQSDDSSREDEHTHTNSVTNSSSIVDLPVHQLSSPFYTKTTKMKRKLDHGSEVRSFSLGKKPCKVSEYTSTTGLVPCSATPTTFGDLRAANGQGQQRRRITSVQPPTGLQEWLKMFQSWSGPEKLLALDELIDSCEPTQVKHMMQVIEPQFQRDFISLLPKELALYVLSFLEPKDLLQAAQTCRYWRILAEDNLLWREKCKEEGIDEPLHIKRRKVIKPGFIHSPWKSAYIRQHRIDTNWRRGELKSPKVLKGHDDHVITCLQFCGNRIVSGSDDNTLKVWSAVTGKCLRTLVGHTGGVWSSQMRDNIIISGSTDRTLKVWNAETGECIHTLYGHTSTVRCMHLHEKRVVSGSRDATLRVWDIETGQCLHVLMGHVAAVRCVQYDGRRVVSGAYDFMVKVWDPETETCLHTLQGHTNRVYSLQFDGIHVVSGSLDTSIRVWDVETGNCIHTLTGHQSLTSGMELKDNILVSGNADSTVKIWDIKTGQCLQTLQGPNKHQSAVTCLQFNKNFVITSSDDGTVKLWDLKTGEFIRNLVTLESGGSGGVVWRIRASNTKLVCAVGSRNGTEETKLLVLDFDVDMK
GPR151 activ – activators of human GPR151; AID 1508602; 650,000 tested, 1% active; PathHunter beta-arrestin GPR151 cells, luminescence; activation, % at 11.2 µM; Q8TDV0; in the data active = activation above about 4.9%;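 also: 0% = median of compound wells and 100% = cells with positive control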
MITF confirm – human MITF inhibition, confirmation | shares compounds with MITF inh | AlphaScreen MITF homodimerization, biotin/His-MITF beads | inhibition, % at 2.6 µM | 4,700 tested, 16% active;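 active = inhibition above a cutoff derived from the DMSO control wells, cut at about 28% in these data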;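 also: 0% = MITF dimer wells with DMSO only; inhibitors lower the bead chemiluminescence by keeping MITF from dimerizing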
AlphaScreen DR – counter-screen: compounds optically interfering with AlphaScreen; IC50, µM; shares compounds with MITF inh; AID 1259373; AlphaScreen optical interference counterscreen, cell-free; 480 tested, 6% active; call rule not given here
AS interf ctr – AlphaScreen optical interference, counter-screen. 4,700 tested, 7.6% active. inhibition, % at 2.6 µM. shares compounds with MITF inh. LysRS AlphaScreen counterscreen, signal interference, triplicate;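 active = inhibition above a cutoff derived from the DMSO control wells, cut at about 30% in these data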
Numbers without * were called inactive; / = not tested or not shown; ! = not confirmed by another sample. A selection: hits, their analogues and other compounds. The true share with any hit is near 3.4%.

SMILES	MITF inh	TEAD-YAP inh	FBW7 activator	GPR151 activ	MITF confirm	AS interf ctr	others
O=C(Nc1cccc(Cl)c1)c1c(O)c2cccc3c2n(c1=O)CCC3	-2	-5	0	3	/	/
c1coc(CN2CCC(N3CCOCC3)CC2)c1	60*	12	1	1	13	16
O=C(Nc1ccc(CN2CCOCC2)cc1)c1ccc(OCc2ccccc2)cc1	2	13	0	0	/	/
O=C(CN1Cc2ccccc2OC(c2ccccc2F)C1)NCC1CCS(=O)(=O)C1 (configuration not stated)	61*	5	0	0	2	2
COc1cccc(CN2CCN(C3CCCCC3)CC2)c1	60*	6	0	0	-12	-4
O=C(C1CCCCC1)N1CCC2(CC1)NC(=O)N(CCOc1ccccc1)C2=O	2	-3	0	2	/	/
CCOC(=O)C1=C(C)N=c2s/c(=C\c3ccc(OCc4ccc(Cl)cc4Cl)c(OCC)c3)c(=O)n2C1c1ccc(OC)cc1 (configuration not stated)	1	8	0	2	/	/
Cc1ccc2nc(NC(=O)COc3ccc(Cl)cc3Cl)sc2c1	14	3	0	-1	/	/
Cc1ccnc(Nc2ccc(NCCNC(=O)c3ccc(F)cc3)nn2)c1	56*	3	-1	1	61*	94*
COc1cc(CN2CCN(Cc3ccccc3C(F)(F)F)CC2)cc(OC)c1OC	73*	3	0	1	6	13
CCOC(=O)CN(Cc1ccc(F)cc1)S(=O)(=O)c1ccc([N+](=O)[O-])cc1	20	5	0	0	/	/
c1ccc(-c2ccccc2OCCCCN2CCNCC2)cc1	49	-3	-1	-2	/	/
CCC(CC)C(=O)Nc1nnc(SCc2cc(=O)c(OC(=O)c3ccco3)co2)s1	15	-6	0	0	/	/
OC(CNCCCn1ccnc1)COc1ccccc1 (configuration not stated)	75*	4	0	0	6	17
COc1ccc(C(=O)NNC(=O)c2ccc(C)cc2)c(OC)c1	-5	-34	1	-1	/	/
N/C(=N\OC(=O)Nc1ccc(Cl)cc1)c1ccc(Cl)cc1	1	-3	0	-1	/	/
COc1ccc(C(=O)N2CCN(Cc3ccccc3F)CC2)cc1	62*	-1	0	-1	-10	-4
COC(=O)C1=CN(Cc2ccc(F)cc2)C=C(C(=O)OC)C1c1ccc(OCc2ccccc2)c(OC)c1	1	0	1	0	/	/
CCCC(C)NC(=O)Cc1ccc(Br)cc1 (configuration not stated)	51*	-15	0	1	3	9
CN(NC(=O)CN1CCOCC1)c1ccccc1	51*	-5	0	-1	1	10
COc1cc(/C=C2\C(=O)NC(=O)N(c3ccc(C)c(C)c3)C2=O)c([N+](=O)[O-])cc1OC	-3	-1	0	0	/	/
CCC(C(=O)NCc1ccc(C)cc1)n1c2ccccc2c2nc(=O)cc(C)n21 (configuration not stated)	5	2	0	-1	/	/
N#C/C(=C\c1cc2c(cc1[N+](=O)[O-])OCO2)C(=O)Nc1ccc2ccccc2c1	24	-17	0	0	/	/
CCc1ccc(CN2CCN(Cc3ccccc3[N+](=O)[O-])CC2)cc1	74*	1	0	1	9	0
O=C1NC(=S)S/C1=C\c1ccc2c(c1)OCO2	10	-2	0	0	/	/
SMILES	MITF inh	TEAD-YAP inh	FBW7 activator	GPR151 activ	MITF confirm	AS interf ctr	others
CCOc1ccc(S(=O)(=O)NC2CCCCC2)cc1-c1nc2c(C(C)(C)C)nn(C)c2c(=O)[nH]1	77*	-3	0	-1	9	10
COc1cccc(-n2c(SCC(=O)Nc3ccccc3OC)nnc2-c2cccnc2)c1	-7	-4	0	0	/	/
CCCCCCNc1nc(NCc2ccco2)nc(OCC)n1	-4	-5	0	-1	/	/
Cc1cc(S(=O)(=O)N2CCN(Cc3ccc(Cl)cc3)CC2)ccc1-n1cnnn1	60*	11	0	0	13	10
CCc1ccccc1OCCOCCN1CCN(C)CC1	58*	3	0	-2	2	0
CC1CCCC(N2CCN(Cc3cccc([N+](=O)[O-])c3)CC2)C1 (configuration not stated)	75*	-1	0	-1	6	-4
CCOC(=O)CCCCC(=O)c1[nH]c(=O)n(C)c1C	106*	0	-2	1	95*	80*
N#Cc1c(NC(=O)COc2ccc3ccccc3c2)sc2c1CCCC2	19	7	0	-2	/	/
COc1cc(OC)cc(C(=O)N2CCN(Cc3ccc(C(F)(F)F)cc3)CC2)c1	52*	6	0	0	21	13
O=C(CN1CCOCC1)Nc1ccccc1N1CCCCCC1	69*	-2	0	0	15	11
Cc1ccc(CN2CCN(Cc3cc(C(C)C)n[nH]3)CC2CCO)cc1 (configuration not stated)	1	1	0	1	/	/
O=C(O)CSc1nc2ccccc2n1CC(=O)N1CCOCC1	17	12	0	-1	/	/
CC1(C)C(=O)C2(CCCCC2)C(=O)OC1c1ccc([N+](=O)[O-])cc1 (configuration not stated)	-12	-6	0	-1	/	/
Cc1nc(SCC(=O)Nc2cccc(C(F)(F)F)c2)c2c3c(sc2n1)CCC3	74*	-9	0	-1	5	13
CC1=NN(c2ccc(C(=O)O)c(N)c2)C(=O)C1	68*	-9	-1	2	54*	18	AlphaScreen DR=>6.5
COC(=O)c1ccc(=O)c2nc3/c(=C/O)c(O)cc(=O)c3[nH]c12	77*	-6	0	0	86*	-8
CC(NC(=O)c1ccc(N(Cc2ccccc2)S(C)(=O)=O)cc1)c1ccccc1 (configuration not stated)	-1	0	0	1	/	/
COc1ccc(C2=CC(c3cc(OC)ccc3OC)n3nnnc3N2)cc1 (configuration not stated)	4	-4	0	0	/	/
CC(C)C(=O)N1CCN(CC(O)COc2ccccc2C(C)C)CC1 (configuration not stated)	52*	5	0	-1	10	12
O=C(CSc1nc2ccc(NC(=O)c3ccccc3)cc2s1)NCc1ccccc1	18	-18	0	2	/	/
c1ccc(CN2CCC(Nc3nc(Nc4ccccc4)nc4c3ncn4C3CCCCC3)CC2)cc1	18	8	0	0	/	/
O=C1CC(N2CCOCC2)C(=O)N1c1cc(C(F)(F)F)ccc1Cl (configuration not stated)	88*	1	0	-1	-1	2
O=C(CNC1CCCC1)Nc1ccc(CN2CCCCC2)cc1	65*	-6	0	1	3	16
COc1cc(Nc2nc(Cl)nc3c2ncn3C(C)C)cc(OC)c1OC	5	13	0	0	/	/
CCOC(=O)c1sc(NC(=O)c2nn3c(c2Cl)NC(c2cccs2)CC3C(F)(F)F)c(C(=O)OCC)c1C (configuration not stated)	68*	-9	0	2	-9	-8
O=C(Cc1cccc2ccccc12)Nc1nnc(-c2ccncc2)o1	71*	2	0	0	52*	98*
Nc1ccc(O)c(C(=O)O)c1	75*!	-4	0	-2	82*	-5	AlphaScreen DR=>6.5

High-throughput results (PubChem)
